Measurements: PubChem BioAssay (NCATS)
Several values for one entry are separate records, joined by “and”; a condition that tells them apart may be missing. Equal entries are not always repeated. Records with an inconclusive call do not appear. Some structures have more than one record in an assay (separate samples or runs), and their calls can disagree. Activity calls are given as the source filed them. Unless noted, calls come from the whole dose curve; as a rule, active = well fitted curve in the direction sought with a large enough effect; inconclusive = small, poorly fitted or top-dose-only effect, or another doubt; inactive = no such curve, though single readings can be large; an effect the other way counts as inactive or inconclusive.

What was measured:
Hek293T = test: Primary qHTS to identify gynecologic anti-cancer compounds using libraries of approved drugs and bioactive compounds (AID 1345084); conditions: Gynecologic cancer cell panel viability, ATPlite luminescence, 48 h, control line for the selectivity index; series mostly up to 57.5 µM; note: % is set by controls: 0 for no effect and ±100 for the full control effect; nearly all actives have a fitted effect of over 55% in size
Outline: (§1)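 In this quantitative HTS, cell killing is estimated from loss of ATP-dependent luciferase light. Cells see five compound concentrations over a 48 h exposure.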

JEG-3 = test: as above; conditions: Gynecologic cancer cell panel viability, ATPlite luminescence, 48 h; series mostly up to 57.5 µM
Outline: as §1

OV90 = test: as above; conditions: Gynecologic cancer cell panel viability, ATPlite luminescence, 48 h; series mostly up to 57.5 µM
Outline: as §1

PA-1 = test: as above; conditions: Gynecologic cancer cell panel viability, ATPlite luminescence, 48 h; series mostly up to 57.5 µM
Outline: as §1

SKOV3 = test: as above; conditions: Gynecologic cancer cell panel viability, ATPlite luminescence, 48 h; series mostly up to 57.5 µM
Outline: as §1

Tov-21-G = test: as above; conditions: Gynecologic cancer cell panel viability, ATPlite luminescence, 48 h; series mostly up to 57.5 µM
Outline: as §1

Tov112D = test: as above; conditions: Gynecologic cancer cell panel viability, ATPlite luminescence, 48 h; series mostly up to 57.5 µM
Outline: as §1

[1] = Drug repurposing screens with cells derived from glioblastoma tumor samples (AID 1345199); conditions: GBM patient neurospheres viability, ATP luminescence, 48 h; note: nearly all actives have a fitted effect of over 40% in size; note: potency is the fitted concentration of half-maximal effect; for activity, negative = cell killing: % is set by controls: 0 for no effect and ±100 for the full control effect
Outline: (§2)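 Four patient lines of CD133+ GBM neurospheres were screened at several concentrations; hits were retested in those lines plus three slower-growing GBM lines, using 48-hour treatment and ATP-based viability.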

[2] = qHTS assay to identify inhibitors of the type 1 interferon - major histocompatibility complex class I in skeletal muscle: Counter screen cell viability and HiBit confirmation (AID 1347412); conditions: iHSKM muscle cells + IFN-b, HiBiT or CellTiter-Glo, 24 h; Potency: HiBiT; Viability, at 45.9 µM (top of the series); note: % is set by controls: 0 for no effect and ±100 for the full control effect; nearly all actives have a fitted effect of over 60% in size
Outline: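 Luminescence read-out: Nano-Glo HiBiT lytic signal from C-terminally HiBiT-tagged HLA-B in CRISPR-edited human myoblasts, plus CellTiter Glo ATP as viability counter screen. IFN-beta 4.0 ng/ml; 24 hrs treatment at 37 C, 5% CO2.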

astro = test: Drug repurposing screens with cells derived from glioblastoma tumor samples (AID 1345199); conditions: viability, ATP luminescence, 48 h; series mostly up to 45.9 µM; note: nearly all actives have a fitted effect of over 40% in size; note: potency is the fitted concentration of half-maximal effect; for activity, negative = cell killing: % is set by controls: 0 for no effect and ±100 for the full control effect
Outline: as §2

[3] = target: Nuclear receptor subfamily 1 group I member 2 (Rattus norvegicus) (UniProt Q9R1A7); test: qHTS assay for small molecule activators of the rat pregnane X receptor (rPXR) signaling pathway (AID 651751; call rule not given here; note: 0% is about no effect); conditions: rPXR reporter cells, luciferase (One-Glo), 24 h
Sequence of Nuclear receptor subfamily 1 group I member 2 (Rattus norvegicus) (Q9R1A7 whole entry, looked up): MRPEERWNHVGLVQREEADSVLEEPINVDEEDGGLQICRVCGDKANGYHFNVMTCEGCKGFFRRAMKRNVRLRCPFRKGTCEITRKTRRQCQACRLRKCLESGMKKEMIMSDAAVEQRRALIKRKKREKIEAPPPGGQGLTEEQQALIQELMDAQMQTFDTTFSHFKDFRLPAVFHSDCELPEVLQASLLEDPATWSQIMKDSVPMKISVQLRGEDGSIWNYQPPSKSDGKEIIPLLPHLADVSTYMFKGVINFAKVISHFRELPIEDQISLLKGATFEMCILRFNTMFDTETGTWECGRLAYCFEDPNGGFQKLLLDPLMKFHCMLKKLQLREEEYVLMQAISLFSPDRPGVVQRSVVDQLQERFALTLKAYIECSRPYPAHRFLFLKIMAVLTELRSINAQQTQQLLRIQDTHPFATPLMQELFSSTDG

[4] = qHTS assay for small molecule activators of the human pregnane X receptor (PXR) signaling pathway (AID 720659; call rule not given here; note: 0% is about no effect)
[5] = at 45.9 µM (top of the series), tumour line B
[6] = at 46.1 µM (top of the series), tumour line C
[7] = at 45.9 µM (top of the series), tumour line D

COC(=O)C1=C(C)NC(COC(N)=O)=C(C(=O)OC(C)C)C1c1cccc(Cl)c1Cl (stereo not given)
active: Potency ([1]; tumour line A) 8.91 µM | Potency ([1]; tumour line D) 12.6 µM
inactive: Potency (Hek293T) | Potency (JEG-3) | Potency (OV90) | Potency (PA-1) | Potency (SKOV3) | Potency (Tov-21-G) | Potency (Tov112D) | activity, negative = cell killing [1, 5] 0.976% | Potency [2]

CC(=O)OCC(=O)[C@@]1(O)[C@H](OC(C)=O)C[C@H]2[C@@H]3CCC4=CC(=O)C=C[C@]4(C)[C@@]3(F)[C@@H](O)C[C@@]21C
inactive: Potency (Hek293T) | Potency (JEG-3) | Potency (OV90) | Potency (PA-1) | Potency (SKOV3) | Potency (Tov-21-G) | Potency (Tov112D) | Potency (astro)

Cc1ccccc1N1CCN(CCc2nnc3n2CCCC3)CC1
inactive: Potency (Hek293T) | Potency (JEG-3) | Potency (OV90) | Potency (PA-1) | Potency (SKOV3) | Potency (Tov-21-G) | Potency (Tov112D) | activity, negative = cell killing [1, 5] -2% | activity, negative = cell killing [1, 6] 19.6% | Potency (astro)

C[N+]1(C)CCC(OC(=O)C(O)(c2ccccc2)C2CCCC2)C1 (stereo not given)
active: Potency ([1]; tumour line A) 11.2 µM
inactive: Potency (Hek293T) | Potency (JEG-3) | Potency (OV90) | Potency (PA-1) | Potency (SKOV3) | Potency (Tov-21-G) | Potency (Tov112D) | activity, negative = cell killing [1, 7] -7.1% | activity, negative = cell killing [1, 6] -3.15% and -15.3% | Potency (astro)

O=C(O)c1ccccc1S
inactive: Potency (Hek293T) | Potency (JEG-3) | Potency (OV90) | Potency (PA-1) | Potency (SKOV3) | Potency (Tov-21-G) | Potency (Tov112D) | activity, negative = cell killing [1, 5] 0.0031% | activity, negative = cell killing [1, 7] 6.57% | activity, negative = cell killing [1, 6] 1.53% | Potency (astro)

c1ccc(C(O[C@H]2CCCN(CCc3ccc4c(c3)OCO4)C2)c2ccccc2)cc1
active: Potency ([1]; tumour line A) 11.2 µM
inactive: Potency (Hek293T) | Potency (JEG-3) | Potency (OV90) | Potency (PA-1) | Potency (SKOV3) | Potency (Tov-21-G) | Potency (Tov112D) | activity, negative = cell killing [1, 5] -23.2% | Potency (astro)

CC(=O)OCC[N+](C)(C)C
inactive: Potency (Hek293T) | Potency (JEG-3) | Potency (OV90) | Potency (PA-1) | Potency (SKOV3) | Potency (Tov-21-G) | Potency (Tov112D) | Potency (astro)

C1N2CN3CN1CN(C2)C3
inactive: Potency (Hek293T) | Potency (JEG-3) | Potency (OV90) | Potency (PA-1) | Potency (SKOV3) | Potency (Tov-21-G) | Potency (Tov112D) | Potency (astro)

CC(=O)[C@@]1(O)CC[C@H]2[C@@H]3C[C@H](C)C4=CC(=O)CC[C@]4(C)[C@H]3CC[C@@]21C
inactive: Potency (Hek293T) | Potency (JEG-3) | Potency (OV90) | Potency (PA-1) | Potency (SKOV3) | Potency (Tov-21-G) | Potency (Tov112D) | activity, negative = cell killing [1, 5] -5.63% | activity, negative = cell killing [1, 7] -15.6% | activity, negative = cell killing [1, 6] -11.3% | Potency (astro) | Potency [2]

O=C1CC2(CCCC2)CC(=O)N1CCNCC1COc2ccccc2O1 (stereo not given)
inactive: Potency (Hek293T) | Potency (JEG-3) | Potency (OV90) | Potency (PA-1) | Potency (SKOV3) | Potency (Tov-21-G) | Potency (Tov112D) | Potency (astro)

OC[C@]1(O)OC[C@@H](O)[C@H](O)[C@@H]1O
inactive: Potency (Hek293T) | Potency (JEG-3) | Potency (OV90) | Potency (PA-1) | Potency (SKOV3) | Potency (Tov-21-G) | Potency (Tov112D) | activity, negative = cell killing [1, 5] 6.45% | activity, negative = cell killing [1, 7] -1.03% | activity, negative = cell killing [1, 6] 12.8% | Potency (astro)

COc1cc(C(=O)OC(COCCC(C)C)CN2CCOCC2)cc(OC)c1OC (stereo not given)
inactive: Potency (Hek293T) | Potency (JEG-3) | Potency (OV90) | Potency (PA-1) | Potency (SKOV3) | Potency (Tov-21-G) | Potency (Tov112D) | activity, negative = cell killing [1, 5] -6.94% | activity, negative = cell killing [1, 7] -4.84% | activity, negative = cell killing [1, 6] -4.89% | Potency (astro)

CCCCC(CC)COC(=O)c1ccccc1C(=O)O (stereo not given)
inactive: Potency (Hek293T) | Potency (JEG-3) | Potency (OV90) | Potency (PA-1) | Potency (SKOV3) | Potency (Tov-21-G) | Potency (Tov112D) | activity, negative = cell killing ([1]; at 91.6 µM (top of the series), tumour line B) -11.6% | activity, negative = cell killing ([1]; at 91.6 µM (top of the series), tumour line D) -15.6% | activity, negative = cell killing ([1]; at 99.2 µM (top of the series), tumour line C) -7.68% | Potency (astro) | max response [3] 1.45% and -0.807%

Cc1ncc(CO)c(CO)c1O
inactive: Potency (Hek293T) | Potency (JEG-3) | Potency (OV90) | Potency (PA-1) | Potency (SKOV3) | Potency (Tov-21-G) | Potency (Tov112D) | activity, negative = cell killing [1, 5] 0.285% | activity, negative = cell killing [1, 7] -6.71% | activity, negative = cell killing [1, 6] 3.74% | Potency (astro) | max response [3] -2.11% | outcome [4]

O=[N+]([O-])c1nccn1CO[C@@H](CO)[C@H](O)CO
inactive: Potency (Hek293T) | Potency (JEG-3) | Potency (OV90) | Potency (PA-1) | Potency (SKOV3) | Potency (Tov-21-G) | Potency (Tov112D) | activity, negative = cell killing [1, 5] -1.15% | activity, negative = cell killing [1, 7] -7.16% | activity, negative = cell killing [1, 6] -8.18% | Potency (astro)

CN1C(CSCC(F)(F)F)Nc2cc(Cl)c(S(N)(=O)=O)cc2S1(=O)=O (stereo not given)
inactive: Potency (Hek293T) | Potency (JEG-3) | Potency (OV90) | Potency (PA-1) | Potency (SKOV3) | Potency (Tov-21-G) | Potency (Tov112D) | activity, negative = cell killing [1, 5] -3.33% | activity, negative = cell killing [1, 6] -15.1% | Potency (astro)

Cc1cc(C(C)(C)C)c(O)c(C(C)(C)C)c1
inactive: Potency (Hek293T) | Potency (JEG-3) | Potency (OV90) | Potency (PA-1) | Potency (SKOV3) | Potency (Tov-21-G) | Potency (Tov112D) | activity, negative = cell killing [1, 6] -15.8% | Potency (astro) | max response [3] -5.78% and 3.32%
